# Assay results reported in PubChem BioAssay.
# “And” between values parts separate entries of the source, which are not always exact repeats. Equal entries are not always repeated. For part of these data: Results with a measured potency or affinity are listed apart. The source made the active and inactive calls. Unless noted, no stated cut-off is given here; in the data, active means inhibition above about 80%; inactive means the rest.
# Assays:
# [1] = human hepatoma cell viability loss – ATP luminescence, cytotoxicity control for P. falciparum antimalarial project, primary screen (AID 2303;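 active means inhibition above 50%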;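 further: 0% = DMSO wells and 100% = digitonin-killed cells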); settings: HepG2 viability, 24-48 h, at 10 µM, stronger effect = higher value
# [2] = biological target: L-lactate dehydrogenase (Plasmodium falciparum (isolate CDC / Honduras)) (UniProt Q27743); experiment: PfLDH activity inhibition – cell lysate, 3D7 strain, counter-screen for P. falciparum growth inhibition project (AID 2304; call rule not given here;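 further: 0% = vehicle and 100% = reference inhibitor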); settings: P. falciparum 3D7 crude extract, LDH APAD/NBT absorbance; at 2 µM; stronger effect = higher value
# Chain of L-lactate dehydrogenase (Plasmodium falciparum (isolate CDC / Honduras)) (Q27743 whole entry, looked up): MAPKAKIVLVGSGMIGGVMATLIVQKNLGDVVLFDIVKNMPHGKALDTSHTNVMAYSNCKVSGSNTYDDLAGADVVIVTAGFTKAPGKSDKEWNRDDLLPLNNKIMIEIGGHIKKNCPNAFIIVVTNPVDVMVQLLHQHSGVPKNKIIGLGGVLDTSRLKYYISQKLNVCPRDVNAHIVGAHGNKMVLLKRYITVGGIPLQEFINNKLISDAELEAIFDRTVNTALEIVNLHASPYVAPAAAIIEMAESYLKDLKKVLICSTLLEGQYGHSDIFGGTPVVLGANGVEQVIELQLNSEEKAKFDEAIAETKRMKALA
# [3] = inhibition of 3D7 malaria parasite growth – strain 3D7 (AID 2306; call rule not given here;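 further: 0% = DMSO wells and 100% = chloroquine plus artemisinin control wells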); settings: P. falciparum 3D7 erythrocytic growth, LDH absorbance, 72 h; at 2 µM; stronger effect = higher value
# [4] = biological target: Calcium-dependent protein kinase 1 (Plasmodium falciparum (isolate 3D7)) (UniProt P62344); experiment: PfCDPK1 kinase inhibitors, biochemical, TCAMS library (AID 1159585; cut-off not given, nearly all actives have IC50 up to about 0.98 µM;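 further: inhibitors leave more ATP so luminescence rises with inhibition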); settings: recombinant PfCDPK1, Kinase-Glo ATP depletion luminescence
# Chain of Calcium-dependent protein kinase 1 (Plasmodium falciparum (isolate 3D7)) (P62344 whole entry, looked up): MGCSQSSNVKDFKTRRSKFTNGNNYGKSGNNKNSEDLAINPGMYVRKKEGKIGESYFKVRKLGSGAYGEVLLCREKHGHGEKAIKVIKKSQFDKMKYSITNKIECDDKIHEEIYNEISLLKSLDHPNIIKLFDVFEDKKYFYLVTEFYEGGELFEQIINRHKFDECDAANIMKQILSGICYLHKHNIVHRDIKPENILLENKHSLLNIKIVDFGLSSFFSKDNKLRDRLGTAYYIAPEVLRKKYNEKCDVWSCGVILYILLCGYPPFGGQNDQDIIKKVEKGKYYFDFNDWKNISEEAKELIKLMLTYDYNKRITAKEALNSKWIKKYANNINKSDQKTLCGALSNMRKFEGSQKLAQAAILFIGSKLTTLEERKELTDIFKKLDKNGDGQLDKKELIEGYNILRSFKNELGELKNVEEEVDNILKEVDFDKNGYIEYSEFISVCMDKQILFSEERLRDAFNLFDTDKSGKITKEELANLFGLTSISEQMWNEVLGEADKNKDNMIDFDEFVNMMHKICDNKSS
# [5] = biological target: Plasmodium falciparum protein kinase 6 (PK6, PF3D7_1337100) (UniProt Q8IDW1); experiment: PfPK6 kinase inhibitors, biochemical, TCAMS library (AID 1159586; call rule not given here); settings: recombinant PfPK6, Kinase-Glo ATP depletion luminescence
# Chain of Plasmodium falciparum protein kinase 6 (PK6, PF3D7_1337100) (Q8IDW1 1-305): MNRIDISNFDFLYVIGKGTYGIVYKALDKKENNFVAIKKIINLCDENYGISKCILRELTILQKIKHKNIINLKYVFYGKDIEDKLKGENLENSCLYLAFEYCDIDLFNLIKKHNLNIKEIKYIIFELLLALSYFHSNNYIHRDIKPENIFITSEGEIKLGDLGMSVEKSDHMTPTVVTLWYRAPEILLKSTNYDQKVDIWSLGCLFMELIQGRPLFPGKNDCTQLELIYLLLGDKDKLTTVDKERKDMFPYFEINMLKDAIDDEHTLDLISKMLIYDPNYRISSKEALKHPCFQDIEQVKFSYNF
# [6] = biological target: Protein kinase 7 (PK7), Plasmodium falciparum 3D7 (PF3D7_0213400) (UniProt Q7YTF7); experiment: inhibition of Plasmodium PK7 catalytic activity – biochemical, TCAMS antimalarial set, Kinase-Glo luminescence (AID 1159587; call rule not given here); settings: recombinant PfPK7, Kinase-Glo ATP depletion luminescence
# Chain of Protein kinase 7 (PK7), Plasmodium falciparum 3D7 (PF3D7_0213400) (Q7YTF7 1-343): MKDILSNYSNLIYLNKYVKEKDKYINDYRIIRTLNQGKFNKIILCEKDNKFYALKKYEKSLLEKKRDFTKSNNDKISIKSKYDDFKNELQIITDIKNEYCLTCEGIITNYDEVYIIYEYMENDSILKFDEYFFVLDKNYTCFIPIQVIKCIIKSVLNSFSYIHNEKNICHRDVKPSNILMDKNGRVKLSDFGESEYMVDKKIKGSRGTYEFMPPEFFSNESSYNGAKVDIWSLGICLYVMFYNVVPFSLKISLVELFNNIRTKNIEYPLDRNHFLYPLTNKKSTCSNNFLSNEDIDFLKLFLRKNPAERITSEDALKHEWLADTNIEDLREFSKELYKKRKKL
# [7] = biological target: Calcium-dependent protein kinase 4 (Plasmodium falciparum (isolate 3D7)) (UniProt Q8IBS5); experiment: PfCDPK4 kinase inhibitors, biochemical, TCAMS library (AID 1159588; cut-off not given, nearly all actives have IC50 up to about 0.91 µM); settings: recombinant PfCDPK4, Kinase-Glo ATP depletion luminescence
# Chain of Calcium-dependent protein kinase 4 (Plasmodium falciparum (isolate 3D7)) (Q8IBS5 whole entry, looked up): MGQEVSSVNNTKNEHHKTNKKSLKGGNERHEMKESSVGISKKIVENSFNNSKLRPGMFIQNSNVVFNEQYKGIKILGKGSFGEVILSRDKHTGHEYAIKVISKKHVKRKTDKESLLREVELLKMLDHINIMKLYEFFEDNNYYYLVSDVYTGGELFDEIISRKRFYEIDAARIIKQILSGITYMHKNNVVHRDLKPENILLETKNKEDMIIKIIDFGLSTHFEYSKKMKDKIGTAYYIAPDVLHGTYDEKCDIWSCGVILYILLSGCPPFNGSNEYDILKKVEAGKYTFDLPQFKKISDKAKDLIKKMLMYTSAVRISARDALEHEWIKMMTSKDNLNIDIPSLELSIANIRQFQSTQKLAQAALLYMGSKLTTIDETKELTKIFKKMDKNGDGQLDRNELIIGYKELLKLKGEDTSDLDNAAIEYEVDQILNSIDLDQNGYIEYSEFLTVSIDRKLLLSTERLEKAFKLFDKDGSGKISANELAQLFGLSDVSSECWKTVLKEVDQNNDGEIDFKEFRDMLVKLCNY
# [8] = antimalarial activity against Dd2 strain (AID 2302;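 active means growth inhibition above 50% at the single 2 µM test dose, taken to imply half-maximal potency below 2 µM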;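 further: 0% = DMSO untreated growth and 100% = chloroquine plus artemisinin killed control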); settings: P. falciparum Dd2 in RBCs, LDH growth readout, 72 h; at 2 µM; stronger effect = higher value
# [9] = growth inhibition, single agents and combos, CRL2098, cell-based, BGB or cisplatin IC20 combos, synergistic combos for chromothripsis tumors (AID 1671454); settings: CRL2098 osteosarcoma cells, drug combinations, stronger effect = higher value;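 further: cells exposed for 96 h before readout; 0% = vehicle DMSO and 100% = killing by high DMSO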
# [10] = growth inhibition, single agents and combos, HD-MB03, cell-based, BGB or cisplatin IC20 combos, synergistic combos for chromothripsis tumors (AID 1671455; in the data active means inhibition above about 83%;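 further: 0% = vehicle DMSO and 100% = high DMSO as cytotoxic control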); settings: HD-MB03 medulloblastoma cells, stronger effect = higher value
# [11] = growth inhibition, single agents and combos, UWB1.289, cell-based, BGB or cisplatin combos, synergistic combos for chromothripsis tumors (AID 1671456); settings: UWB1.289 ovarian carcinoma cells, stronger effect = higher value;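 further: cells exposed to compound for four days; 0% = vehicle DMSO and 100% = killing by high DMSO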
# [12] = growth inhibition, single agents and combos, LFS_MB_2R, cell-based, cisplatin combos, synergistic combos for chromothripsis tumors (AID 1671457); settings: LFS_MB_2R medulloblastoma cells, stronger effect = higher value;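 further: cells exposed to compound for four days before readout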
# [13] = UWB1.289_BRCA1 ovarian cancer growth, cell-based, BGB or cisplatin combinations (AID 1671459); settings: UWB1.289 BRCA1 ovarian carcinoma, drug combinations, stronger effect = higher value
# [14] = drug combination toxicity in non-malignant astrocytes – cell-based, BGB or cisplatin IC20 combos, cytotoxicity control for chromothriptic childhood tumor combination screen (AID 1671460); settings: Human astrocytes, viability inhibition, drug combinations, at 0.5 µM, stronger effect = higher value;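 further: cells exposed to compounds for 96 hours before viability readout; 0% = vehicle and 100% = killing control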
smiles,measurement,setting,value
O=c1ccc2ccc(O)c(O)c2o1,inhibition,[1],4% (inactive)
same,inhibition,[2],0% (inactive)
same,growth inhibition,[3],85% (active)
same,outcome,[4],inactive
same,outcome,[5],inactive
same,outcome,[6],inactive
same,outcome,[7],inactive
COc1ccc(C[C@H](N)C(=O)N[C@H]2[C@@H](O)[C@H](n3cnc4c(N(C)C)ncnc43)O[C@@H]2CO)cc1,growth inhibition,[8],91% (active)
same,inhibition,[1],98% (active)
same,inhibition,[2],5% (inactive)
same,growth inhibition,[3],100% (active)
same,outcome,[4],inactive
same,outcome,[5],inactive
same,outcome,[6],inactive
same,outcome,[7],inactive
CN(C)c1nc(N(C)C)nc(N(C)C)n1,inhibition,[9]; at 0.5 µM,-49.5% (inactive) and -47.8% (inactive)
same,inhibition,"[9]; measured here: combination with BGB at IC20, at 0.5 µM",-51.4% and 13.2%
same,inhibition,"[9]; measured here: combination with cisplatin at IC20, at 0.5 µM",-47.8% and -102%
same,inhibition,[10]; at 0.5 µM,1.44% (inactive) and -2.84% (inactive)
same,inhibition,"[10]; measured here: combo with BGB at IC20, at 0.5 µM",-7.11% and -19.4%
same,inhibition,"[10]; measured here: combo with cisplatin at IC20, at 0.5 µM",0.726% and 22%
same,inhibition,[11]; at 0.5 µM,-1.03% (inactive) and 0.53% (inactive)
same,inhibition,"[11]; measured here: inhibition with BGB combination, at 0.05 µM",-18.8% and -9.83%
same,inhibition,"[11]; measured here: inhibition with cisplatin combination, at 0.05 µM",-9.85% and -22.8%
same,inhibition,[12]; at 0.5 µM,-22.5% (inactive) and -23.2% (inactive)
same,inhibition,"[12]; measured here: combination with cisplatin, at 0.5 µM",-24.3% and -25.9%
same,inhibition,"[12]; measured here: combination with cisplatin, at 5 µM",-28.5% and -13.6%
same,inhibition,"[13]; BGB combination, concentration series, at 5 µM",3.42% and 17.2%
same,inhibition,[13]; at 0.5 µM,-3.79% (inactive) and -4% (inactive)
same,inhibition,"[13]; cisplatin combination, concentration series, at 5 µM",4.29% and 15.7%
same,inhibition,[14],2.24% (inactive) and 16.1% (inactive)
same,inhibition,[14]; measured here: combo with BGB IC20,5.31% and 10%
same,inhibition,[14]; measured here: combo with cisplatin IC20,-12.9% and 15.6%
